Assay results: PubChem BioAssay AID504652 (National Center for Advancing Translational Sciences (NCATS), 2011)
Among all 360,000 compounds or so, about 11,000 (3.1%) were called active. No stated cut-off is given here; in the data, active means activity change below about -30%; inactive means the rest. The sample as a whole holds a higher share of actives than the screen did.

What follows are molecules tested against D(1A) dopamine receptor (Homo sapiens) (UniProt P21728) (assay: Antagonist of Human D 1 Dopamine Receptor: qHTS). Conditions: HEK293 TREx D1 cells, calcium flux, dopamine EC80; at 10 µM; hits give low values.
D(1A) dopamine receptor (Homo sapiens), sequence (P21728 whole entry, looked up): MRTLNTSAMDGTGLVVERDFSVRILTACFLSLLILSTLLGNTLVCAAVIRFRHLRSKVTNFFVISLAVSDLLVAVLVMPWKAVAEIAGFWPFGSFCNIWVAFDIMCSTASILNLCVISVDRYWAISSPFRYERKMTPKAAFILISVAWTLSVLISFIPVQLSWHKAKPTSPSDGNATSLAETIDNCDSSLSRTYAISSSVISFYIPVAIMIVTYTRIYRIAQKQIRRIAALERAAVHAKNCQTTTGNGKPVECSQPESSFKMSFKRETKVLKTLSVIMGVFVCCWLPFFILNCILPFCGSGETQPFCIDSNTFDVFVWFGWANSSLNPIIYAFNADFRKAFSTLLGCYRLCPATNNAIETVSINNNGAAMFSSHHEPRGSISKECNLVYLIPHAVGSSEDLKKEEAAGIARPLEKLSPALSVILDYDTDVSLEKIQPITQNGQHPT
Summary of the method: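 Compound effects on dopamine-evoked calcium signalling were measured in tetracycline-induced HEK293 Trex D1 cells. Dopamine at EC80 followed a 180 s compound pre-read, and fluorescence was tracked kinetically for 180 s more.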
On the % scale 0 is the no-effect control and ±100 the full control effect.

Compound	activity change, negative = inhibition
COc1cccc(CNC(=O)C(=O)NCC(c2cccs2)S(=O)(=O)c2ccccc2)c1 (stereo not given)	10.2% (inactive)
COc1cccc(N2CCN(S(=O)(=O)c3cc(Br)cc4c3N(C(=O)C3CC3)CC4)CC2)c1	-4.38% (inactive)
COc1ccc(NC(=O)c2ccc3nc(C(C)C)oc3c2)cc1OC	13.3% (inactive)
CC(C)c1ccc(NC(=O)Cn2nnc(C(=O)NCCc3ccccc3)c2N)cc1	-8.95% (inactive)
CC(C)(C)OC(=O)N1CCC(c2c(C(=O)Nc3ccc4c(c3)OCO4)cnn2-c2ccccc2)CC1	1.48% (inactive)
Cc1cccc(OCC(=O)Nc2ccccc2F)c1	-0.963% (inactive)
C/C(=N\NC(=O)C1(C)CC1(Br)Br)c1ccc(C)cc1C (stereo not given)	-58.1% (active)
COc1ccc2c(c1)CCc1c(C(=O)Nc3cc(C)ccc3O)noc1-2	-13.5% (inactive)
CCc1nccn1S(=O)(=O)c1cc(Br)ccc1Br	-13.3% (inactive)
O=C(Nc1ccccc1)O/N=C1/CCCc2occc21	7.6% (inactive)
CC(=O)c1cccc(NC(=S)N2CCCC2)c1	-8.06% (inactive)
O=C(CSc1nc2ccccc2c(=O)n1CCCO)NC1CC1	8.77% (inactive)
COc1ccc(C(=O)NC(C)CCc2ccccc2)c(OC)c1 (stereo not given)	-36.3% (active)
CN1CC(c2ccccc2)C2(COc3ccccc3C2=O)C12C(=O)Nc1ccccc12 (stereo not given)	-39.3% (active)
COc1ccccc1CNC(=O)C1CCN(c2nc3ccccc3o2)CC1	15.4% (inactive)
N/C(=N\OC(=O)CCc1ccccc1)c1ccc(Cl)cc1	-6.68% (inactive)
Cc1cc2n(n1)C(c1cc(C(C)(C)C)c(O)cc1O)Nc1ccccc1-2 (stereo not given)	0.223% (inactive)
O=C(CC(NCc1cccnc1)C(=O)O)Nc1ccc(O)cc1 (stereo not given)	0.451% (inactive)
Fc1ccc(-c2nn(-c3ccccc3Cl)c3c2cnc2ccccc23)cc1	15% (inactive)
CCCCC(=O)NNC(=S)NC(=O)C(c1ccccc1)c1ccccc1	-50.5% (active)
O=c1cc(CSc2ncn[nH]2)[nH]c2ccc(F)cc12	10.4% (inactive)
Cc1cccc(OCC(=O)N(Cc2ccc(C(C)C)cc2)Cc2ccco2)c1C	-14.7% (inactive)
CCOc1ccc(NC(=O)c2c(NC(=O)Cc3ccccc3)sc3c2CCC(C)C3)cc1 (stereo not given)	11.2% (inactive)
Cc1ccc(Nc2c(-c3ccc(C)cc3)nc3cnccn23)cc1	12.3% (inactive)
Cc1cc(C)cc(OCC(=O)Nc2ccc(S(=O)(=O)Nc3ccccn3)cc2)c1	-0.845% (inactive)
